# Active and inactive are the calls of the source.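 The calls were made as follows, unless noted: active = NADPH fluorescence slope more negative than the mean of all samples by about 3 SD, 99.7% confidence; inactive = the rest.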
# Experiments:
# [1] = inhibitors of TNFa-induced NFkB p65 translocation, primary screen, imaging, HUVEC, MLSMR starter and 10KST1 sets (AID 438;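 active = inhibition above 20% together with a positive visual image hit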;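 also: compound added about 3h40 before a 20 min TNFalpha stimulation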;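 as to inhibition: signal is the nuclear over cytoplasmic p65 intensity ratio per well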); conditions: HUVEC TNFa-induced p65 nuclear translocation; cell count: measured here: nuclei count (cytotoxicity indicator), at 2.08 µM unless noted; inhibition: at 2 µM, stronger effect = higher value unless noted
# [2] = reduction of polyQ htt aggregates in cells – imaging, exon1htt(103Q)mCFP cells, high-content imaging, primary screen (AID 483;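 active = visual image review flags a hit and inhibition of aggregation exceeds 20%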;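 also: compound exposure lasted 3 days before fixation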;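 as to nuclei count: percent of the per-plate median nuclei count of sample wells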); conditions: exon1htt(103Q)mCFP cell line, aggregate imaging, at 2 µM; inhibition of aggregation: stronger effect = higher value; nuclei count: measured here: cell count, toxicity
# [3] = endothelial E-selectin expression blockers – imaging, HUVEC, immunofluorescence, MLSMR starter and 10KST1 sets, primary screen (AID 487;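 active = visually confirmed hit in the image check and inhibition above 20%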;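 as to inhibition: signal is fraction of cell area covered by stained E-selectin grains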;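 as to nuclei count: 100% = median nuclei count of all wells on the same plate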); conditions: HUVEC TNFalpha-induced E-selectin immunofluorescence imaging, at 2 µM; inhibition: stronger effect = higher value; nuclei count: measured here: cell number, toxicity
# [4] = biological target: Voltage-gated potassium channel subunit beta-2 (Rattus norvegicus) (UniProt P62483); assay: inhibitors of rat Kvbeta2 reductase activity – biochemical, NADPH fluorescence, primary screen (AID 622;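 active = fluorescence slope higher than the sample average by over 3 SD, cut at about -0.22 in these data, passing the limit was not always enough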;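 also: slope of raw intensity against log time taken from 70 to 1610 s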); conditions: recombinant KvBeta, 4-cyanobenzaldehyde reduction, at 10 µM, stronger effect = higher value
# Voltage-gated potassium channel subunit beta-2 (Rattus norvegicus), sequence (P62483 whole entry, looked up): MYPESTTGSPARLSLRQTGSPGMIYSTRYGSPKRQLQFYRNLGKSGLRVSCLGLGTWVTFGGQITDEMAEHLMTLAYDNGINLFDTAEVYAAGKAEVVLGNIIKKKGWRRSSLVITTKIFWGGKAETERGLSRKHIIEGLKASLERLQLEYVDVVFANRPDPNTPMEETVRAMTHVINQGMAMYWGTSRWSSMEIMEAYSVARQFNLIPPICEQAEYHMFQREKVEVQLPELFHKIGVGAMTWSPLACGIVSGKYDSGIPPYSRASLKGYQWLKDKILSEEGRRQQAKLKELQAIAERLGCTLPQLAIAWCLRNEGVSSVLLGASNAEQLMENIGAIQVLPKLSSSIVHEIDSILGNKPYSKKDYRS
# [5] = biological target: Voltage-gated potassium channel subunit beta-2 (Rattus norvegicus) (UniProt P62483); assay: enhancers of rat Kvbeta2 NADPH turnover – biochemical, NADPH fluorescence, primary screen (AID 623); conditions: Recombinant KvBeta, NADPH fluorescence decrease slope, 10 min; at 10 µM; stronger effect = lower value;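 also: fluorescence intensity change per second fitted from 20 to 320 s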
# [6] = biological target: Muscarinic acetylcholine receptor M4 (Homo sapiens) (UniProt P08173); assay: M4-linked GIRK flux change, two-sided – cell-based, HEK293 M4/GIRK, thallium flux, BTC-AM, M4 allosteric agonist project, primary screen (AID 625;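 active = fluorescence slope after compound addition differing from the mean of all tested samples at 99.7% confidence, mostly higher but some lower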;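 also: thallium influx through GIRK channels coupled to M4 in HEK293 cells with BTC-AM dye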); conditions: at 10 µM, actives lie on both sides
# Muscarinic acetylcholine receptor M4 (Homo sapiens), sequence (P08173 whole entry, looked up): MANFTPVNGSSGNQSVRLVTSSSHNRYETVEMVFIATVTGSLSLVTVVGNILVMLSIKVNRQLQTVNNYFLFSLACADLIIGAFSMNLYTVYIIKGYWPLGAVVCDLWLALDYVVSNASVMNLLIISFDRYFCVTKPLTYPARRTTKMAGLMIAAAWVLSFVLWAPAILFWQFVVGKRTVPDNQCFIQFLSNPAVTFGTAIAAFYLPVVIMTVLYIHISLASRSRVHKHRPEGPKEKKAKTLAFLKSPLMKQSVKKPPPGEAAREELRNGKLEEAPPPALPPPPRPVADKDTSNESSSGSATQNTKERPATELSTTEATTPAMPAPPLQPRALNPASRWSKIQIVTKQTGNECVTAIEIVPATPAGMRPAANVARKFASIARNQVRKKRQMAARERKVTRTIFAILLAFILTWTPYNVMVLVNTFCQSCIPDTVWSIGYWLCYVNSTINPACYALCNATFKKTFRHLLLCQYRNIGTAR
# [7] = blockers of RIG-like receptor reporter activation – cell-based, Sendai virus stimulus, luciferase, 10K MLSCN set, TLR/RLR signaling modifier project, primary screen (AID 602276;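 active = inhibition at or above 50% at 10 µM; inactive = inhibition below 50%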;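 also: firefly luciferase from ISG56 promoter only with Renilla not read in this screen; 0% = Sendai virus plus DMSO and 100% = medium plus DMSO without virus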); conditions: HEK293 RL24 IRF3 luciferase reporter, at 10 µM, stronger effect = higher value
# [8] = TLR3 IRF3 reporter activation blockers – cell-based, poly I:C stimulus, luciferase, 10K MLSCN set, primary screen (AID 602277;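 active = inhibition of the reporter signal at or above 50%; inactive = inhibition below 50%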); conditions: HEK293-TLR3 RL24 IRF3 luciferase reporter, at 10 µM, stronger effect = higher value
# [9] = loss of swimming-algae plug formation – whole organism, Chlamydomonas reinhardtii, WT vs cilia-less mutant, absorbance, 96-well, primary screen (AID 463189;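 active = inhibition at or above 50% relative to wild type and mutant plate controls; inactive = inhibition below 50%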;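 also: 0% = wild type cc124 cells in DMSO and 100% = ciliumless bld1 mutant cells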); conditions: Chlamydomonas reinhardtii gravitaxis, OD600 absorbance, 2 days; at 10 µM; stronger effect = higher value
SMILES,cell count [1],inhibition [1],inhibition of aggregation [2],nuclei count [2],inhibition [3],nuclei count [3],fluorescence slope [4],NADPH fluorescence slope [5],fluorescence slope [6],inhibition [7],inhibition [8],inhibition [9]
CC1CCN2c3nc4ccccn4c(=O)c3CC3(C(=O)N(C)C(=O)N(C)C3=O)C2C1 (stereo not given),459,-8.6% (inactive),11.4% (inactive),76.7%,-10% (inactive),95.1%,-0.523 (inactive),-6.2e-05 (inactive),0.00473 (inactive),10.8% (inactive),16.3% (inactive),
O=C(c1ccc2nc3ccc(Cl)cc3c(=O)n2c1)N1CCC2(CC1)OCCO2,758,-20.4% (inactive),8% (inactive),110%,-56.7% (inactive),125%,-0.0098 (inactive),1.1e-05 (inactive),0.00414 (inactive),-8.72% (inactive),-12% (inactive),
CC1(C)CC(=O)C=C(NCCN2CCN(C(=O)Cc3ccc(Cl)cc3)CC2)C1,706,-4.2% (inactive),3% (inactive),120%,-80.1% (inactive),109%,-0.463 (inactive),-4.2e-05 (inactive),0.00475 (inactive),16.3% (inactive),9.81% (inactive),
COc1ccc(OC)c(C2=NOC(C(=O)N3CCC4(CC3)OCCO4)C2)c1 (stereo not given),789,-17.7% (inactive),4% (inactive),84.6%,-52.4% (inactive),77.7%,-0.234 (inactive),-6.7e-06 (inactive),0.00835 (inactive),10.6% (inactive),17% (inactive),
CCCCn1c(O)c(C(C)=NCCc2ccccc2)c(=O)[nH]c1=O,280,-5.3% (inactive),16.4% (inactive),72.1%,-114% (inactive),187%,-0.454 (inactive),-0.000351 (inactive),0.00293 (inactive),3.98% (inactive),-8.74% (inactive),
Nc1ncnc2c1ncn2[C@@H]1O[C@H](COP(=O)(O)CP(=O)(O)OP(=O)(O)O)[C@H](O)C1O (stereo not given in full),,,,,,,,,,,,8.43% (inactive)
Cn1c(O)c(C=NCc2ccco2)c(=O)n(C)c1=O,327,-3.8% (inactive),-8.5% (inactive),109%,-150% (inactive),118%,-0.557 (inactive),3.2e-06 (inactive),0.00416 (inactive),22.6% (inactive),14.6% (inactive),
Cc1cc(N2C(=O)C3CCCN3C2c2cccc(Cl)c2)no1 (stereo not given),465,-3.9% (inactive),8.2% (inactive),97.3%,28.8% (inactive),91.4%,-0.543 (inactive),-2.7e-05 (inactive),0.00553 (inactive),13.2% (inactive),22.3% (inactive),
O=c1[nH]c(=O)n(Cc2ccccc2)c(O)c1C=NCCCO,414,-6.5% (inactive),24.4% (inactive),90.8%,-59% (inactive),128%,-0.52 (inactive),-3e-05 (inactive),0.00467 (inactive),16.7% (inactive),16.9% (inactive),
CC12CCCCC1=[N+]([O-])CN2O (stereo not given),725,-10% (inactive),-27.6% (inactive),99.9%,-15.8% (inactive),118%,-0.554 (inactive),1.5e-05 (inactive),0.0045 (inactive),-0.121% (inactive),6.9% (inactive),
O=C(Cn1c2c(c(-c3ccccc3Cl)cc1=O)CCC2)N1CCC2(CC1)OCCO2,861,-5% (inactive),-9% (inactive),107%,-175% (inactive),125%,-0.605 (inactive),9.7e-06 (inactive),0.00803 (inactive),-8.12% (inactive),-12.2% (inactive),
CCOc1ccc(Br)c(C2(O)CC(C)N(C)CC2C)c1 (stereo not given),607,-10.1% (inactive),-25.8% (inactive),122%,-36.6% (inactive),121%,-0.398 (inactive),-8.9e-05 (inactive),0.00551 (inactive),12.4% (inactive),21.4% (inactive),
COc1ccccc1OCCCn1cc(C(=O)c2ccco2)c2ccccc21,596,-2.5% (inactive),-12.2% (inactive),101%,-29.4% (inactive),111%,-0.309 (inactive),-2.9e-06 (inactive),0.00746 (inactive),-22.2% (inactive),-81.2% (inactive),
NC(=O)OCCSc1nnc(-c2cccc(C(N)=S)c2)o1,330,3.5% (inactive),-7.4% (inactive),107%,-48% (inactive),96.2%,-0.541 (inactive),-9.5e-05 (inactive),0.00508 (inactive),17.8% (inactive),12.8% (inactive),
OCC12COC3c4ccccc4C(OC1)N32 (stereo not given),478,-7.1% (inactive),-0.1% (inactive),109%,-7.2% (inactive),112%,-0.538 (inactive),-4.5e-06 (inactive),0.00589 (inactive),5.14% (inactive),12.6% (inactive),
CCCCn1c(O)c(C(C)=Nc2cccc(C(=O)O)c2)c(=O)[nH]c1=O,278,6.8% (inactive),4.7% (inactive),75.2%,-151% (inactive),199%,-0.604 (inactive),2.7e-05 (inactive),0.00369 (inactive),4.58% (inactive),3.8% (inactive),
CCOC(=O)c1cccc([P+](=O)O)c1,570,0% (inactive),1.9% (inactive),95.2%,-41.6% (inactive),106%,-0.582 (inactive),-3.4e-05 (inactive),0.00773 (inactive),-12.3% (inactive),-3.34% (inactive),
CCN1CCN(c2ncnc3ccc(Br)cc23)CC1,207,2.1% (inactive),48% (active),77.2%,-79% (inactive),99.3%,-0.583 (inactive),2.1e-06 (inactive),0.00395 (inactive),13.3% (inactive),8.78% (inactive),
CCC(C)NC(=O)c1c(N)n(CC2CCCO2)c2nc3ccccc3nc12 (stereo not given),603,-1.4% (inactive),-0.7% (inactive),80.9%,-13.3% (inactive),128%,-0.058 (active),1.6e-05 (inactive),0.00598 (inactive),14.8% (inactive),17.6% (inactive),
COc1ccc(CCNC(=O)c2c(N)n(CCN3CCOCC3)c3nc4ccccc4nc23)cc1,403,9.5% (inactive),-9.7% (inactive),90.9%,-157% (inactive),115%,-0.454 (inactive),-7.3e-05 (inactive),0.00515 (inactive),-3.7% (inactive),-28.7% (inactive),
